Screening data as filed in PubChem BioAssay.
This is a sample that favours compounds with a hit; in the whole collection about 1.8% have one here.
DENV2 CPE rescue = protects cells from dengue virus 2 cytopathic effect; DENV2-infected cells, cytopathic effect rescue, plate reader; CPE inhibition, % at 9.99 µM; 350,000 tested, 1.7% active; AID 651640; in the data active means CPE inhibition above about 20%, passing the limit was not always enough; tested in BHK-21 cells;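 further: 0% = median of neutral control wells and 100% = median of positive control wells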
PDI inh = inhibitors of human protein disulfide isomerase. P07237. PDI insulin aggregation turbidity, A650, 90 min. inhibition, % at 10 µM. 350,000 tested, 0.052% active. AID 588391;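 active means mean inhibition across replicates of 30% or more, whatever share of single replicates reach that level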
MLL AF4-AF9 inh = blocks AF4 peptide binding to human AF9 | P42568 | AlphaScreen, biotin-AF4 peptide binding to FLAG-AF9 | inhibition, % at 10 µM | 350,000 tested, 0.47% active;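 active means every replicate reaching a set inhibition limit, whatever the replicate mean, cut at about 25% in these data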;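 further: 0% = plate neutral control median and 100% = total signal loss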
ERAP1 inh = ERAP1 (human) enzyme inhibition; inhibition, % at 10.7 µM; 340,000 tested, 0.15% active; recombinant ERAP1, Leu-AMC fluorescence, 60 min; AID 652197; Q9NZ08;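 active means mean replicate inhibition of at least 30%, or all replicates individually reaching that 30% level; inactive means mean below 30% and not every replicate reaching it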;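 further: 0% = neutral control wells and 100% = L-leucinethiol positive control wells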
Target sequence (Q9NZ08 whole entry, looked up): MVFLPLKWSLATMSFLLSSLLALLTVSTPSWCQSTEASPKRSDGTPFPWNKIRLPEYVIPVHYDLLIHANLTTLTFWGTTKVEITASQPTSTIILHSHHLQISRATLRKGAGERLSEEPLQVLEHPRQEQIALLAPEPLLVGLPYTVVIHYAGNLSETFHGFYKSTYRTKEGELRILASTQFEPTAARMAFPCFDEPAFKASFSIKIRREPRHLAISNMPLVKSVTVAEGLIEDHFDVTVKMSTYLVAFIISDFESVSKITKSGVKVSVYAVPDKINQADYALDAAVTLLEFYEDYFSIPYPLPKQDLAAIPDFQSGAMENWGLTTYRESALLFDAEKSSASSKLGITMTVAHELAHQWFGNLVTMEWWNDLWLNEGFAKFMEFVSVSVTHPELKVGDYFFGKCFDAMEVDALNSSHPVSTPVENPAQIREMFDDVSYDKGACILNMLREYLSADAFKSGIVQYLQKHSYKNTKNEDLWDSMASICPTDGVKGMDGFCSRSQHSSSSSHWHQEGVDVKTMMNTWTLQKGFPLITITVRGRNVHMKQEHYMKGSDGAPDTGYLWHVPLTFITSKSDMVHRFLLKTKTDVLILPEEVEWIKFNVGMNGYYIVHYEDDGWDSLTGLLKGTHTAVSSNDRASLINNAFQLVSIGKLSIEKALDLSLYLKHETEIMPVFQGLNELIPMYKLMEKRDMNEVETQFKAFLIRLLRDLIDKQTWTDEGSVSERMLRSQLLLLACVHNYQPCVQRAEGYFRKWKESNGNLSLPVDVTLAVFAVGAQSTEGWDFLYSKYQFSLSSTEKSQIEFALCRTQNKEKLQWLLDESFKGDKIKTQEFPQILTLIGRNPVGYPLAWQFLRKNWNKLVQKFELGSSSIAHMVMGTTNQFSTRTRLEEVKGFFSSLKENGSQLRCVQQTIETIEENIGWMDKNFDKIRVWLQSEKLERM
ERp5 block = ERp5 (human) disulfide isomerase inhibition. Q15084. ERp5 insulin aggregation, absorbance 650 nm, 90 min. inhibition, % at 9.99 µM. 350,000 tested, 0.05% active. AID 651711;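 active means mean replicate inhibition above about 25%, with every replicate also reaching it, limit read from the data, passing the limit was not always enough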
Numbers without * were called inactive.

How did CCN1[C@H](C(=O)NCC(F)(F)F)[C@@H](CO)[C@@H]2Cn3c(ccc(-c4ccccc4)c3=O)[C@@H]21 do in these assays?
DENV2 CPE rescue: 17

What do the screens show for `C[C@@H]1CN([C@@H](C)CO)C(=O)c2cc(NC(=O)Cc3ccccc3)ccc2O[C@H]1CN(C)C(=O)Nc1ccc(F)cc1`?
DENV2 CPE rescue: 0; MLL AF4-AF9 inh: 0; ERAP1 inh: -1; ERp5 block: 4

What do the screens show for `C[C@@H]1CN([C@H](C)CO)C(=O)c2cc(C3=CCCC3)cnc2O[C@@H]1CN(C)C(=O)Nc1ccc(C(F)(F)F)cc1`?
DENV2 CPE rescue: 33*; MLL AF4-AF9 inh: -4; ERAP1 inh: -2; ERp5 block: 5

What do the screens show for `CO[C@H]1CN(C)C(=O)c2cc(NC(C)=O)ccc2OC[C@H](C)N(CCC(F)(F)F)C[C@@H]1C`?
DENV2 CPE rescue: -10; MLL AF4-AF9 inh: -19; ERAP1 inh: -5; ERp5 block: -2

What do the screens show for `Oc1cccc(/C=C/c2ccc3cccc(O)c3n2)c1`?
DENV2 CPE rescue: 12; PDI inh: -8; MLL AF4-AF9 inh: -1; ERAP1 inh: -2; ERp5 block: -6

Results for COCCNC(=O)C1(C)CCN(C(=O)c2ccc3c(c2)C(C)(C)CCC3(C)C)C1 (stereo unspecified) ?
DENV2 CPE rescue: -3; PDI inh: 1; MLL AF4-AF9 inh: -5; ERAP1 inh: -5; ERp5 block: 0

What do the screens show for `CCC(=O)Nc1ccc2c(c1)C(=O)N(C)[C@H]1CC[C@H](CC(=O)NC3CCCC3)O[C@H]1CO2`?
DENV2 CPE rescue: -10; MLL AF4-AF9 inh: 1; ERAP1 inh: 1; ERp5 block: -3

Results for O=S(=O)(c1ccc(=S)[nH]c1)N1CCN(Cc2ccccc2)CC1 ?
DENV2 CPE rescue: 25*; PDI inh: -5; MLL AF4-AF9 inh: -3; ERAP1 inh: 3; ERp5 block: 4

Results for COc1ccc(NC(=O)Nc2ccc3c(c2)C(=O)N([C@H](C)CO)C[C@H](C)[C@@H](CN(C)C(=O)Nc2ccc(C(F)(F)F)cc2)OCCCC[C@@H](C)O3)cc1 ?
DENV2 CPE rescue: inconclusive; MLL AF4-AF9 inh: -6; ERAP1 inh: -4; ERp5 block: -1

Results for COc1ccc(CN2C(C)C3C(C)=CC2C2C(=O)N(C)C(=O)C32)cc1 (stereo unspecified) ?
DENV2 CPE rescue: -4; MLL AF4-AF9 inh: 0; ERAP1 inh: 0; ERp5 block: 0

Results for CC(C)(C)OC(=O)N1CCC(NC(=O)c2nc[nH]c2C(=O)NCc2ccccc2)CC1 ?
DENV2 CPE rescue: 34*; PDI inh: 8; MLL AF4-AF9 inh: 1; ERp5 block: 2

How did COc1cccc2c1C(=O)c1c(O)c3c(c(O)c1C2=O)CC(O)(C(C)=O)CC3OC1CC(O)C(O)C(C)O1 (stereo unspecified) do in these assays?
DENV2 CPE rescue: 3; PDI inh: -3; MLL AF4-AF9 inh: 9; ERAP1 inh: 32*; ERp5 block: -6

What do the screens show for `O=C(C1CCCC1)N1[C@@H](CO)[C@@H](c2ccccc2)C12CN(CCC(F)(F)F)C2`?
DENV2 CPE rescue: 16; MLL AF4-AF9 inh: -1; ERAP1 inh: 0; ERp5 block: -3

Results for CC(=O)N1[C@@H](CO)[C@@H](c2ccc(C3=CCCC3)cc2)C12CN(C(=O)NC(C)C)C2 ?
DENV2 CPE rescue: 41*; MLL AF4-AF9 inh: -2; ERAP1 inh: 1; ERp5 block: -4

What do the screens show for `C[C@H](CO)N1C[C@H](C)[C@@H](CN(C)CC2CC2)Oc2cc(-c3ccc(F)cc3)ccc2S1(=O)=O`?
DENV2 CPE rescue: -5; MLL AF4-AF9 inh: -5; ERAP1 inh: -1; ERp5 block: -5

Results for COc1ccc(N/N=C(/C(N)=O)C2=NC(C)(C)Cc3ccccc32)cc1 ?
DENV2 CPE rescue: 0; PDI inh: 7; MLL AF4-AF9 inh: 37*; ERAP1 inh: -4; ERp5 block: 3

Results for CO[C@H]1CN(C)C(=O)c2cc(NC(=O)c3cnccn3)ccc2OC[C@H](C)NC[C@H]1C ?
DENV2 CPE rescue: 27*; MLL AF4-AF9 inh: -3; ERAP1 inh: 0; ERp5 block: -11

What do the screens show for `CCCNC(=O)N1CC2(CN(CC3CCCC3)C2)c2c(n(C)c3cc(OC)ccc23)[C@H]1CO`?
DENV2 CPE rescue: -11; MLL AF4-AF9 inh: 28*; ERAP1 inh: -5; ERp5 block: -1

Results for CN1CCN(S(=O)(=O)c2ccc(C3CCCCC3)cc2)CC1 ?
DENV2 CPE rescue: 6; PDI inh: 9; MLL AF4-AF9 inh: 0; ERAP1 inh: 96*; ERp5 block: -3

Results for Cc1ccc(S(=O)(=O)NC[C@@H]2CC[C@@H]3[C@@H](CN3Cc3ccccc3C(=O)O)O2)cc1 ?
DENV2 CPE rescue: 1; MLL AF4-AF9 inh: -7; ERAP1 inh: 1; ERp5 block: 2

How did Cn1cnc(S(=O)(=O)N2C[C@@H](O)COC[C@@H]3O[C@@H](CC(=O)NC4CCCC4)CC[C@H]32)c1 do in these assays?
DENV2 CPE rescue: 114*; MLL AF4-AF9 inh: -1; ERAP1 inh: 0; ERp5 block: 0

How did COc1ccccc1CNC(=O)C[C@H]1CC[C@H]2[C@@H](COC[C@H](O)CN2C(=O)Nc2ccc(C(F)(F)F)cc2)O1 do in these assays?
DENV2 CPE rescue: -19; MLL AF4-AF9 inh: 0; ERAP1 inh: 1; ERp5 block: -3

What do the screens show for `O=C(OCC(=O)c1c[nH]c2ccccc12)c1cccc([N+](=O)[O-])c1`?
DENV2 CPE rescue: 80*; PDI inh: 5; MLL AF4-AF9 inh: 11; ERAP1 inh: -3; ERp5 block: -1

What do the screens show for `O=C(C1CCOCC1)N1[C@H](CO)[C@@H](c2ccccc2)C12CN(CCC(F)(F)F)C2`?
DENV2 CPE rescue: -11; MLL AF4-AF9 inh: -1; ERAP1 inh: -1; ERp5 block: 5

How did O=C(CN1CCOCC1)NCC[C@H]1CC[C@H](NC(=O)Nc2ccc(C(F)(F)F)cc2)[C@@H](CO)O1 do in these assays?
DENV2 CPE rescue: -4; MLL AF4-AF9 inh: 0; ERAP1 inh: -3; ERp5 block: 1

Results for COc1ccc(S(=O)(=O)Nc2cccc3c2O[C@H](CN(C)Cc2ccc(Cl)c(Cl)c2)[C@@H](C)CN([C@H](C)CO)C3=O)cc1 ?
DENV2 CPE rescue: 25*; PDI inh: 2; MLL AF4-AF9 inh: 7; ERAP1 inh: 1; ERp5 block: 1

How did CN(C)C(=O)c1cccc(-c2ccc([C@H]3[C@@H](CO)N4CCCCN(CCC(F)(F)F)C[C@@H]34)cc2)c1 do in these assays?
DENV2 CPE rescue: 0; MLL AF4-AF9 inh: 1; ERAP1 inh: -3; ERp5 block: 1

What do the screens show for `CN1CCN(/N=C/c2ccc(-c3ccccc3)cc2)CC1`?
DENV2 CPE rescue: -6; PDI inh: 3; MLL AF4-AF9 inh: 35*; ERAP1 inh: 3; ERp5 block: 2
